# According to PubChem BioAssay (EPA / NIEHS):
# Results filed as inconclusive are left out. Activity calls are given as the source filed them. How the source made its calls, unless noted: active means hit-call score of the fitted dose curve at least 0.9, where 1 is the maximum; inconclusive means response in the unintended direction; inactive means score below 0.9.
# What was measured:
# [1] = target: human Vascular Endothelial Growth Factor Receptor 1 (VEGFR1), FLT1 (gene 2321) (UniProt P17948); assay: NVS_ENZ_hVEGFR1: NovaScreen (NVS) Enzymatic Assay for human Vascular Endothelial Growth Factor Receptor 1 (VEGFR1) (AID 2283226)
# In short: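 Cell-free assay of recombinant human VEGFR1 kinase with substrate, measured 1 h after dosing; fluorescence with electrophoretic mobility-shift separation of substrate and product, referenced to DMSO; primary screen at 25 uM in duplicate, actives then run in concentration series.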
# [2] = STM_H9_OrnCyssISnorm_ratio: Stemina devTOX quickPredict H9 human embryonic stem cell (hESC)-based Assay for Ornithine (ORN):Cystine (CYSS) Ratio (AID 2283714)
# In short: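 Undifferentiated H9 hESCs exposed 72 h, media and compound replaced every 24 h; final 24-h conditioned media deproteinized and analysed by UPLC-HRMS against C13 spike-ins. Value is the internal-standard-normalized ORN/CYSS ratio versus 0.1% DMSO.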
# [3] = target: human Thyroid Receptor Alpha (TRa), THRA (gene 7067) (UniProt P10827); assay: NVS_NR_hTRa_Antagonist: NovaScreen (NVS) Nuclear Receptor Binding Assay for human Thyroid Receptor Alpha Antagonism (TRa) (AID 2283362);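 further: activity is loss of signal relative to DMSO baseline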
# In short: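 AlphaLISA chemiluminescent immunoassay readout, taken 1 h post-dosing in a cell-free system with extracted protein. Activity was scored as signal loss against DMSO negative control, from duplicate single-concentration (25 uM) testing followed by concentration-response follow-up.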
# [4] = target: chimpanzee Androgen Receptor (AR), AR (gene 747460) (UniProt O97775); assay: NVS_NR_cAR: NovaScreen (NVS) Nuclear Receptor Binding Assay for chimpanzee Androgen Receptor (AR) (AID 2283346);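 further: radioligand displacement from AR measured by scintillation counting in a cell-free assay; a loss of bound radioligand signal versus DMSO counts as binding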
# In short: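 Radioligand binding to chimpanzee AR expressed in Sf9/Sf21 cells, cell-free, measured 72 h after dosing by lysate-based scintillation counting. Loss of signal vs DMSO; initial duplicate screen at 25 uM, actives retested in concentration series.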
# [5] = CCTE_Shafer_MEA_dev_per_burst_spike_percent: CCTE's Neural Network Formation Assay for Percent of Spikes in a Burst, Shafer Lab (AID 2284032; active means hit-call score of the fitted dose curve at least 0.9, where 1 is the maximum; inactive means score below 0.9)
# In short: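 Rat primary cortical neurons on 16-electrode MEA wells, dosed from plating day 0 for 12 days with renewal on DIV 5 and 9; spikes-in-bursts percentage averaged over bursting electrodes, collapsed as AUC across days 5, 7, 9, 12; loss direction versus DMSO.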
# [6] = CCTE_Shafer_MEA_dev_AB: CCTE's Alamar Blue Assay for Cytotoxicity in the Neural Network Formation Assay, Shafer Lab (AID 2284083);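 further: resazurin reduction fluorescence as viability of cultured neurons; twelve days of exposure from plating with re-dosing on DIV 5 and 9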
# In short: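 Rat cortical primary cultures, 1.5 x 10^5 cells/well on MEA; continuous compound exposure over 12 days of network development, re-dosed with full medium change DIV 5 and 9. Alamar Blue fluorescence; loss of signal = cytotoxicity vs DMSO baseline.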
# [7] = CCTE_Mundy_HCI_Cortical_Synap_Neur_Matur_BPCount: CCTE's Synaptogenesis and Neurite Maturation Assay in rat cortical cells for Branch Point Count, Mundy Lab (AID 2284211; active means hit-call score of the fitted dose curve at least 0.9, where 1 is the maximum; inactive means score below 0.9)
# In short: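 Branch point number is quantified by automated imaging of fluorescently labelled neurites and synapses in rat primary cortical neurons exposed from DIV 7 to DIV 12. Activity is analysed relative to DMSO negative control.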
# [8] = CCTE_Mundy_HCI_Cortical_NOG_NeuriteCount: CCTE's Neurite Outgrowth Assay in rat cortical cells for Neurite Count, Mundy Lab (AID 2284212; active means hit-call score of the fitted dose curve at least 0.9, where 1 is the maximum; inactive means score below 0.9;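 further: cells fixed about two days after chemical exposure began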)
# In short: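 Neurite number per cell from high-content imaging of betaIII-tubulin immunostaining, with Hoechst nuclear counterstain.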
# [9] = CCTE_Mundy_HCI_Cortical_Synap_Neur_Matur_NeuriteCount: CCTE's Synaptogenesis and Neurite Maturation Assay in rat cortical cells for Neurite Count, Mundy Lab (AID 2284222; active means hit-call score of the fitted dose curve at least 0.9, where 1 is the maximum; inactive means score below 0.9;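 further: exposure from day 7 to day 12 in vitro with readout at day 12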)
# In short: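 Primary rat cortical cells were plated, treated with AraC at DIV 5, then exposed to chemicals from DIV 7 through DIV 12. After fixation and immunostaining for MAP2 and synaptophysin, imaging quantified neurites, with DMSO as the negative control.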
# [10] = CCTE_Mundy_HCI_Cortical_NOG_BPCount: CCTE's Neurite Outgrowth Assay in rat cortical cells for Branch Point Count, Mundy Lab (AID 2284237; active means hit-call score of the fitted dose curve at least 0.9, where 1 is the maximum; inactive means score below 0.9;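 further: branch points counted about two days after chemical exposure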)
# In short: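 Measured 50.33 h after dosing, this morphology endpoint uses rat primary cortical cultures labelled for betaIII-tubulin. Branch points are quantified by high-content imaging, with DMSO as negative control and baseline.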
# [11] = test system: turtle Thyroid Hormone Receptor, alpha (TRa), gene 101949057; assay: ATG_trTRa_XSP2: Attagene TRANS-FACTORIAL Multi-Species (XSP1) HepG2 Assay for turtle Thyroid Hormone Receptor, alpha (TRa) (AID 2283834);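 further: hits raise reporter mRNA over the DMSO baseline so AC50 marks activators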
# In short: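 Readout: reporter mRNA induction, fluorescence after RT-PCR, HpaI digestion and capillary electrophoresis. Transiently transfected HepG2, exogenous NR-Gal4 chimera driving GAL4-UAS reporter, 24 h compound exposure. Activity fitted upward relative to DMSO baseline.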
# [12] = target: human Thyroid hormone Receptor alpha (TRa), THRA (gene 7067) (UniProt P10827); assay: ATG_hTRa_XSP2: Attagene TRANS-FACTORIAL Multi-Species (XSP2) HepG2 Assay for human Thyroid hormone Receptor alpha (TRa) (AID 2283838)
# In short: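 HepG2 cells transiently transfected with multiplexed GAL4-UAS reporter units and exogenous NR-GAL4 chimeras; 24 h chemical exposure with 3 nM 6-alpha-fluorotestosterone and 1.5 nM norgestrel present. Reporter mRNA measured by RT-PCR, FAM labelling, HpaI digestion, capillary electrophoresis; gain-of-signal versus DMSO.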
# [13] = target: frog Thyroid hormone Receptor alpha (TRa), thra-a (gene 397942) (UniProt P15204); assay: ATG_frTRa_XSP2: Attagene TRANS-FACTORIAL Multi-Species (XSP2) HepG2 Assay for frog Thyroid hormone Receptor alpha (TRa) (AID 2283839)
# In short: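 Read-out: fluorescent reporter-transcript fragments resolved by capillary electrophoresis after RT-PCR and HpaI cut. Human HepG2 liver cells carry a transfected frog TRα-Gal4 chimera driving a UAS reporter; 24 h exposure, DMSO baseline, positive-direction fit.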
# [14] = target: human Thyroid hormone Receptor beta (TRb), THRB (gene 7068) (UniProt P10828); assay: ATG_hTRb_XSP2: Attagene TRANS-FACTORIAL Multi-Species (XSP2) HepG2 Assay for human Thyroid hormone Receptor beta (TRb) (AID 2283840);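 further: actives raise reporter mRNA so potency reflects agonist-like gain of signal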
# In short: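 Read-out: reporter mRNA induction (RT-PCR, 6-FAM labeling, capillary electrophoresis), gain-of-signal relative to DMSO baseline. Transiently transfected HepG2 TRANS multiplex (NR-Gal4 chimeras, GAL4-UAS reporters), 24 h chemical exposure; medium contained 3 nM 6-alpha-fluorotestosterone plus 1.5 nM norgestrel.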
# [15] = CCTE_Mundy_HCI_hNP1_Pro_ResponderAvgInten: CCTE's Proliferation Assay in human neuroprogenitor cells, Mundy Lab (AID 2284224);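 further: human neural progenitor cells hNP1 derived from WA09 embryonic stem cells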
# In short: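 Proliferation read as average intensity of BrdU-positive cells, imaged at 26.25 h post-dosing: chemical exposure started after 40–44 h culture, BrdU during final 4 h, paraformaldehyde fixation. Positive-direction fit relative to DMSO.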
# [16] = CCTE_Mundy_HCI_hNP1_Casp3_7: CCTE's Caspase-Glo 3/7 Assay in human neuroprogenitor cells for Apoptosis, Mundy Lab (AID 2284240; active means hit-call score of the fitted dose curve at least 0.9, where 1 is the maximum; inactive means score below 0.9)
# In short: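 Luminescent caspase-3/7 readout, 26.5 h post-dose, in human neural progenitor cells from WA09 embryonic stem cells. Cells grew 40–44 h at 37 °C, 5% CO2 before chemical addition. Activity analysed as signal increase over DMSO baseline.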
# [17] = target: Estrogen receptor (Homo sapiens) (UniProt P03372); assay: NVS_NR_hER: NovaScreen (NVS) Nuclear Receptor Binding Assay for human Estrogen Receptor (ER) (AID 2283348)
# In short: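 Radioligand competitive displacement binding to estrogen receptor from MCF7 extract, cell-free; 18 h after dosing, scintillation read-out. Primary screen in duplicate at 25 uM; actives followed up in concentration series; loss of signal vs DMSO.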
# [18] = target: mouse Estrogen Receptor alpha (Era), Esr1 (gene 13982) (UniProt P19785); assay: NVS_NR_mERa: NovaScreen (NVS) Nuclear Receptor Binding Assay for mouse Estrogen Receptor alpha (Era) (AID 2283378);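 further: hit means loss of bound radioligand signal relative to DMSO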
# In short: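 Filter scintillation counts of bound radioligand, measured 18 h post-dose, gave the readout; decreased signal relative to DMSO controls indicated displacement from mouse Era. Primary screen ran in duplicate at 25 uM; active chemicals were retested across concentrations.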
# [19] = target: human Esterase Plasma (ES), BCHE (gene 590) (UniProt P06276); assay: NVS_ENZ_hES: NovaScreen (NVS) Enzymatic Assay for human Esterase Plasma (ES) (AID 2283157)
# In short: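 Esterase from human plasma, cell-free, colorimetric absorbance read 0.25 h after dosing. Screened at 25 uM in duplicate, with threshold-passing chemicals run in concentration-response up to 50 uM; loss of signal fitted versus DMSO.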
# Sequence of human Vascular Endothelial Growth Factor Receptor 1 (VEGFR1), FLT1 (gene 2321) (P17948 whole entry, looked up): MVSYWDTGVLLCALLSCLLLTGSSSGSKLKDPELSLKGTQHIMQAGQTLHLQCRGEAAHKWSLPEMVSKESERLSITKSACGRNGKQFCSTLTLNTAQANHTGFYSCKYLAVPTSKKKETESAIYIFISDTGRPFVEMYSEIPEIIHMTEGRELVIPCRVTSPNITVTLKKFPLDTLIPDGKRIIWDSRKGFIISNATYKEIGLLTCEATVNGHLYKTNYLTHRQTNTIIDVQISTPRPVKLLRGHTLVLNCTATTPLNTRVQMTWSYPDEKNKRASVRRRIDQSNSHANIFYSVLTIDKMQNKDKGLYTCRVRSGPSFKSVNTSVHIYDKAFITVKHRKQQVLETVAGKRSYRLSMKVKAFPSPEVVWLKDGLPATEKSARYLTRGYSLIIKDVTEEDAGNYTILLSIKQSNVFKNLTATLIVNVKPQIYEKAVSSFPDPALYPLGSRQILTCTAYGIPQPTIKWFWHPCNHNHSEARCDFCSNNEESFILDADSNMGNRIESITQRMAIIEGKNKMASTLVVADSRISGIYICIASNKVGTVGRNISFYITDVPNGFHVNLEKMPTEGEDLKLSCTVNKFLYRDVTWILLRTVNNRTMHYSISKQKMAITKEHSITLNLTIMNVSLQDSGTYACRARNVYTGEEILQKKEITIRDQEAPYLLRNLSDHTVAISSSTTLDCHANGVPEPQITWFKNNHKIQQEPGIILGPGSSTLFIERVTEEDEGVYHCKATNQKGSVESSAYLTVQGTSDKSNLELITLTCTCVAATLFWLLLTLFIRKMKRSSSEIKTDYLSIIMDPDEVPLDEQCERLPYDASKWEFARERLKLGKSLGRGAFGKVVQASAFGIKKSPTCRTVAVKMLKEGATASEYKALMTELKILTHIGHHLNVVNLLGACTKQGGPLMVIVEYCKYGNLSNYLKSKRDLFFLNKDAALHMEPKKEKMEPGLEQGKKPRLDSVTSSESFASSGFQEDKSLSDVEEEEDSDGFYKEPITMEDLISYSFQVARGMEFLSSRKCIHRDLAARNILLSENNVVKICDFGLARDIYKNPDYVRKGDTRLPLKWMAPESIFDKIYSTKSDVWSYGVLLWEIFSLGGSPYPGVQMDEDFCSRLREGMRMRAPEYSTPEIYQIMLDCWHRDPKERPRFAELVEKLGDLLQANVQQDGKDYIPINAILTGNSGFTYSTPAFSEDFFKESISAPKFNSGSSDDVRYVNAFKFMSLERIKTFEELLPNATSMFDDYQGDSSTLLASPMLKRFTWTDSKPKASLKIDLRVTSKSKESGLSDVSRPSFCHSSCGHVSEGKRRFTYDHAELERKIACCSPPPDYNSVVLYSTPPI
# Sequence of human Esterase Plasma (ES), BCHE (gene 590) (P06276 whole entry, looked up): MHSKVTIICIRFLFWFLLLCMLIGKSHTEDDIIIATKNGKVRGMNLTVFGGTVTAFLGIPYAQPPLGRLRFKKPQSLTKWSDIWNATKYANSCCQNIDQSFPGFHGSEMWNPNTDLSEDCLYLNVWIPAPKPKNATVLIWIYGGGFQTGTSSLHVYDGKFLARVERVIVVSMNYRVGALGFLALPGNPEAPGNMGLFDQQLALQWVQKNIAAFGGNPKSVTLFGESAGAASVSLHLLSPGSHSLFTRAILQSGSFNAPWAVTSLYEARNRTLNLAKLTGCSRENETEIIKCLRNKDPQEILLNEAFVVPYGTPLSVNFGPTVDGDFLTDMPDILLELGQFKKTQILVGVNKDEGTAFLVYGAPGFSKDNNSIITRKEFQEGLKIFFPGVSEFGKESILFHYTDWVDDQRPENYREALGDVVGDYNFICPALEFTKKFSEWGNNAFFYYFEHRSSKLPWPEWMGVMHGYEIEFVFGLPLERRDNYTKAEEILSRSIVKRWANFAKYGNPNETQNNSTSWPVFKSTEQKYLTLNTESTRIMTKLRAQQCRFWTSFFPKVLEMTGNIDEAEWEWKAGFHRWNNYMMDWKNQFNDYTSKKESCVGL
# Sequence of frog Thyroid hormone Receptor alpha (TRa), thra-a (gene 397942) (P15204 whole entry, looked up, the tested form may be a part): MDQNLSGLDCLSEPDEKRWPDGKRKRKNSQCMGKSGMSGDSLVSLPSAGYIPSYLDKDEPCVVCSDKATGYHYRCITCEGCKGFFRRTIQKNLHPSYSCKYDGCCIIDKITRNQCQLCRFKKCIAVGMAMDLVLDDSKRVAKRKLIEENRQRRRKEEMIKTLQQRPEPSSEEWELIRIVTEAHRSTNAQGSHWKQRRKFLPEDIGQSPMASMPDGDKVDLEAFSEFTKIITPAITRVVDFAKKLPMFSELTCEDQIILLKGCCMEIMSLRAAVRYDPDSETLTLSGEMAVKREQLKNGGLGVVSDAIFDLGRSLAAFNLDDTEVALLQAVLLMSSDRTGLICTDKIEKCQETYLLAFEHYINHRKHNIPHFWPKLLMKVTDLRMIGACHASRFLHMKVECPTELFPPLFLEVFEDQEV
# Sequence of chimpanzee Androgen Receptor (AR), AR (gene 747460) (O97775 whole entry, looked up): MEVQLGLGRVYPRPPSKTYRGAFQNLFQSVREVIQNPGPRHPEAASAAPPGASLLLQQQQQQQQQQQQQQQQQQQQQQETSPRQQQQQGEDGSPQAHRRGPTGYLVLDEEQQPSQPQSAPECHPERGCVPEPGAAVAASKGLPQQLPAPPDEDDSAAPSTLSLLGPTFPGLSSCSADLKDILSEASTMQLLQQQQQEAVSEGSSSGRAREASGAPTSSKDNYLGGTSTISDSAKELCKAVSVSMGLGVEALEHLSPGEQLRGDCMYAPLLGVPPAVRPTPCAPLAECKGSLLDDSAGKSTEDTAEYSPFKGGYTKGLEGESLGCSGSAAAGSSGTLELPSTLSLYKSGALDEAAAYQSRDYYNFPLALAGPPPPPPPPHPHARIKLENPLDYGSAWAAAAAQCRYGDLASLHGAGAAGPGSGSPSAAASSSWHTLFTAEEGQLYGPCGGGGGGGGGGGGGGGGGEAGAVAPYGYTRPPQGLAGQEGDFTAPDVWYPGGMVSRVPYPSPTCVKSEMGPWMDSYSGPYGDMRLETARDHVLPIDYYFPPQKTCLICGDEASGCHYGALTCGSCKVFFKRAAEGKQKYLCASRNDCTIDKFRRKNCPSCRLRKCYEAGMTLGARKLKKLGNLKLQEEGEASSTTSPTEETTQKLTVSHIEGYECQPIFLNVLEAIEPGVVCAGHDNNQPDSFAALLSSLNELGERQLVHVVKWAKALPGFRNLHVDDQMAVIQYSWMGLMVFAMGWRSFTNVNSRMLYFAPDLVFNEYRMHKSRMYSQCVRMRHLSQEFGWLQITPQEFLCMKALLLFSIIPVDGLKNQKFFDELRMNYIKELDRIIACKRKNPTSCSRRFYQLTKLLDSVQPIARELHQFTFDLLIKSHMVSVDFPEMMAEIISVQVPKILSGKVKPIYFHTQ
# Sequence of human Thyroid hormone Receptor beta (TRb), THRB (gene 7068) (P10828 whole entry, looked up, the tested form may be a part): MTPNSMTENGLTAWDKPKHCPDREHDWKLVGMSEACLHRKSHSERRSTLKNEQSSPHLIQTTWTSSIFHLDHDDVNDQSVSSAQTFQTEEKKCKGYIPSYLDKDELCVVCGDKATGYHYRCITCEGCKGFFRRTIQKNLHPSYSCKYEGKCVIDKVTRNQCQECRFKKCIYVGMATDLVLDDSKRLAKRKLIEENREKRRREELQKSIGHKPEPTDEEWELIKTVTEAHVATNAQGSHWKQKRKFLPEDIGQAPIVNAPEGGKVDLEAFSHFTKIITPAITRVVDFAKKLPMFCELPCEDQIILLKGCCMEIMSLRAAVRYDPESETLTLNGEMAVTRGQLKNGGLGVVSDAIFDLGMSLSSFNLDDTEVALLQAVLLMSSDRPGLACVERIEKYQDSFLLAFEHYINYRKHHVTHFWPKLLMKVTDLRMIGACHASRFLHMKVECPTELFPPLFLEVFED
# Sequence of Estrogen receptor (Homo sapiens) (P03372 whole entry, looked up): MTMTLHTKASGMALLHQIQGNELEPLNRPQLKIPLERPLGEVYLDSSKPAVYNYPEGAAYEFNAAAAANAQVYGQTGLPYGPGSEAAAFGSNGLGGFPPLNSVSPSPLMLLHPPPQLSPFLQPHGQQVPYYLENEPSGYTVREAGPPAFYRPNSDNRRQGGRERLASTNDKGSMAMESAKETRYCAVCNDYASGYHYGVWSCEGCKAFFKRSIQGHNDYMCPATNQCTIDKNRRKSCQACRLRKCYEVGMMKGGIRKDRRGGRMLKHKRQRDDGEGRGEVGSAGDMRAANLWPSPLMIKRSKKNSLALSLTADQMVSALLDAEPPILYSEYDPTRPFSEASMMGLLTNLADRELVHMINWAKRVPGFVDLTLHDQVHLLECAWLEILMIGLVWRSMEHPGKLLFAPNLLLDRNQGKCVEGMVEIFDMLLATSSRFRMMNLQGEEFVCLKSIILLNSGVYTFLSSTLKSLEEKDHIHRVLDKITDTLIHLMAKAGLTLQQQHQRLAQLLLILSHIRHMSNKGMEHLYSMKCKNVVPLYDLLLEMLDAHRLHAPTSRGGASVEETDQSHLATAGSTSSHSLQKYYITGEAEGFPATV
# Sequence of mouse Estrogen Receptor alpha (Era), Esr1 (gene 13982) (P19785 whole entry, looked up): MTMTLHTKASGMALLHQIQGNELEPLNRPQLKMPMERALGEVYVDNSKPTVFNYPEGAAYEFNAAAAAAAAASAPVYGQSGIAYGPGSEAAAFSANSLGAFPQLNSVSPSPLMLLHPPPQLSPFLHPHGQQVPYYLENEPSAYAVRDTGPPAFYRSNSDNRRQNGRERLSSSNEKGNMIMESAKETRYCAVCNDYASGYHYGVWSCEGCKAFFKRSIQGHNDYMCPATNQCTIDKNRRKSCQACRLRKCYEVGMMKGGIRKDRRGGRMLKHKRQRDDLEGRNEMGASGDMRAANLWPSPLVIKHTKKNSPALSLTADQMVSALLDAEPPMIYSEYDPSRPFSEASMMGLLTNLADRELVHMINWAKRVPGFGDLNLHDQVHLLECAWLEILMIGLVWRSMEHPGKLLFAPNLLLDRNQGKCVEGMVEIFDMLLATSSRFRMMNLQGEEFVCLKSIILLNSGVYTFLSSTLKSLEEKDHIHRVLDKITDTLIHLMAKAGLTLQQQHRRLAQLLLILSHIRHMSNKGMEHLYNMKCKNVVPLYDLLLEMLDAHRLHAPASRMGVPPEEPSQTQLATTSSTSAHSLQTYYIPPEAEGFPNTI
smiles,measurement,setting,value
O=c1c2ccccc2c(=O)c2c1cc(Cl)c1[nH]c3c([nH]c12)c(Cl)cc1c(=O)c2ccccc2c(=O)c13,AC50,[1],0.732 µM (active)
same,AC50,[2],10 µM (active)
O=C(CCl)c1ccccc1,outcome,[3],inactive
Nc1ccc(Cl)c(Cl)c1,AC50,[4],25 µM (active)
Cc1ccc(OP(=O)(Oc2ccc(C)cc2)Oc2ccc(C)cc2)cc1 (tested in a mixture with another compound),AC50,[2],61.9 µM (active)
same,outcome,[5],inactive
same,outcome,[6],inactive
same,outcome,[7],inactive
same,AC50,[8],20.6 µM (active)
same,outcome,[9],inactive
same,AC50,[10],20.2 µM (active)
CC(C)CCCCCCCOC(=O)c1ccccc1C(=O)OCCCCCCCC(C)C,AC50,[11],100 µM (active)
same,outcome,[12],inactive
same,outcome,[13],inactive
same,outcome,[14],inactive
CC1(C)[C@H](C(=O)O[C@H](C#N)c2cccc(Oc3ccccc3)c2)[C@@H]1C=C(Br)Br,outcome,[15],inactive
same,outcome,[16],inactive
BrCBr,outcome,[1],inactive
O=[N+]([O-])c1cc(C(F)(F)F)c(Cl)c([N+](=O)[O-])c1Cl,outcome,[17],inactive
same,outcome,[18],inactive
COC(C)(C)CCC[C@H](C)C/C=C/C(C)=C/C(=O)OC(C)C,AC50,[19],16.5 µM (active)
